The values that follow come from PubChem BioAssay (NCATS).

Structures are written as SMILES. “And” between values parts separate entries of the source, which are not always exact repeats. Equal entries are not always repeated. Records with an inconclusive call do not appear. The source holds several records for some structures; these can differ, active in one and inactive in another. The source made the active and inactive calls. Calls come from the whole dose curve.
Potency is the fitted concentration of half-maximal effect.

Chain of Cytochrome P450 1A2 (Homo sapiens) (P05177 whole entry, looked up): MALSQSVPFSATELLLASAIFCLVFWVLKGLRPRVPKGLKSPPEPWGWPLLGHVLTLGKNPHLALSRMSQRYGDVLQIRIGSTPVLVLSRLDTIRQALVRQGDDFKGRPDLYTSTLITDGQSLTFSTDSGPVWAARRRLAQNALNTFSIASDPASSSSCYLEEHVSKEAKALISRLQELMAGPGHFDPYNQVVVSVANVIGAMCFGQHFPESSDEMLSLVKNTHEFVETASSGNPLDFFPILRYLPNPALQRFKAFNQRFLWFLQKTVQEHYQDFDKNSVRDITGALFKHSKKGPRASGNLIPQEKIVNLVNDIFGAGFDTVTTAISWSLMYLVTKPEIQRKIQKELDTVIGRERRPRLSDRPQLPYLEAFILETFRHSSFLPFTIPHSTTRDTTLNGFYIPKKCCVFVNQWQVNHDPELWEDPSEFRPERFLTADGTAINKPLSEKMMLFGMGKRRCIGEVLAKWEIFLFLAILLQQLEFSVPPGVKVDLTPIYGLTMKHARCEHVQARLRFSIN

This assay has as its target Cytochrome P450 1A2 (Homo sapiens) (UniProt P05177). Nature of the assay: p450-cyp1a2 (AID 410).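 For activity change, negative = inhibition: -100% = full effect of reference inhibitor.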 The settings on record: recombinant CYP1A2, luciferin-ME demethylation, luminescence; series mostly up to 57 µM; activity change, negative = inhibition: at the top concentration. The protocol:
The P450 gene superfamily is involved in metabolism and the clearance of xenobiotics. This assay used human CYP1A2 to measure the demethylation of luciferin 6' methyl ether (Luciferin-ME; Promega-Glo) to luciferin. The luciferin is then measured by luminescence after the addition of a luciferase detection regeant. Luciferin-ME concentration in the assay was equal to its Km for CYP1A2.
NCGC Assay Protocol Summary:
Two uL of enzyme and substrate mix (final concentrations: 20nM CYP1A2, 100uM Luciferin-ME, 100mM KPO4) were dispensed into a white, solid bottom 1536-well microtiter plate. 23nL of compound was transferred by a pin tool. The plate was incubated at room temperature for 10 min. Two uL of an NADPH regeneration solution (Promega supplied reagent) was dispensed and the reaction was allowed to continue for 60 min at room temperature. Then the reaction was stopped by reconstituted detection reagent. After another 20 min of incubation the plate was read on the ViewLux (Perkin Elmer) at 60 sec exposure and 2x2 binning. This protocol was carried out with Promega-Glo reagents and further information can be found at http://www.promega.com/tbs/tb325/tb325.pdf. Data were normalized to the to AC100 inhibition (57 uM furafylline).
As to `COc1ccc(-n2c(=O)c(-c3cccs3)nc3cnc(Nc4cccc(OC)c4)nc32)cc1`, the “activity change, negative = inhibition” value is -19.5% (inactive).
Same read-out and setting: with `Cn1cccc1C(=O)N1CCC2(CCN(Cc3ccccc3)CC2)CC1` the figure was 10.3% (inactive).
For the compound `COc1cccc(-c2nc(Nc3ccncc3)c3ccccc3n2)c1`, the Potency was 0.794 µM (active).
Regarding `O=C(O)[C@H]1CCCN(CCC=C(c2ccccc2)c2ccccc2)C1`, the Potency result is “inactive and 31.6 µM (active)”.
For `CCNc1ncc2nc(-c3ccc(Cl)cc3)c(=O)n(C3CC3)c2n1`, the Potency is 0.501 µM (active).
As to `O=S(=O)(c1ccccc1)N1CCC2(CCCN(Cc3nccs3)C2)CC1`, the “activity change, negative = inhibition” value was 13.2% (inactive).
Turning to `CN1CCN(c2ncc3nc(-c4cccc(C#N)c4)c(=O)n(C[C@H]4CCCO4)c3n2)CC1`, the Potency was 15.8 µM (active).
On to `c1ccc(CNc2ccnc(-c3ccc4c(c3)OCO4)n2)cc1`, for which the Potency is 0.398 µM (active).
On to `COCCn1c(=O)c(-c2cccc(Cl)c2)nc2cncnc21`, for which the Potency is 0.631 µM (active).
Turning to `N#Cc1cccc(-c2ccc3ncnc(NC4CCNCC4)c3c2)c1`, the Potency is 15.8 µM (active).
Take `O=C(Oc1ccccc1)N1CCC2(CC1)CN(c1ccccn1)C2`: the “activity change, negative = inhibition” value was -19.3% (inactive).
As to `Cc1cccc(CNc2ncncc2-c2cccc(NS(C)(=O)=O)c2)c1`, the Potency was 12.6 µM (active).
`O=C(Oc1ccccc1)N1CCC2(CCCN(c3ccc(-c4ccccc4)cc3)C2)CC1`: the “activity change, negative = inhibition” value is 10.2% (inactive).
On to `c1ccc2c(NC3CC3)nc(-c3ccoc3)nc2c1`, for which the Potency was 0.316 µM (active).
Turning to `CN(C)c1ccc(-c2cncnc2Nc2ccc(F)cc2)cc1`, the Potency is 0.501 µM (active).
On to `COc1cccc(-c2ccc3ncnc(NCCNC(C)=O)c3c2)c1`, for which the Potency was 3.16 µM (active).
As for `COc1ccc(NC(=O)N2CCCC3(CCN(C(=O)c4cccn4C)CC3)C2)cc1`, the Potency is 25.1 µM (active).
On to `COc1ccccc1CN1CCC2(CC1)CCN(C(=O)c1c(C)noc1C)CC2`, for which the “activity change, negative = inhibition” value is -17.2% (inactive).
For `COCC(=O)N1CCC2(CC1)CN(C(=O)Nc1ccccc1)C2`, the Potency is 12.6 µM (active).
With `c1ccc(-c2ccc(N3CCCC4(CCNCC4)C3)cc2)cc1`, the Potency was 10 µM (active).
As for `CS(=O)(=O)N1CCC2(CC1)CN(c1ccc(-c3ccccc3)cc1)C2`, the “activity change, negative = inhibition” value was 33.2% (inactive).
In the case of `COc1ccc(-n2c(=O)c(-c3cc(F)cc(F)c3)nc3cnc(N4CCNCC4)nc32)cc1`, the Potency is 12.6 µM (active).
On the same count and under the same terms, in the case of `Cc1cnc(CNc2ncnc3ccc(-c4ccc(C(=O)N(C)C)cc4)cc23)cn1` it was 15.8 µM (active).
As for `COCCn1c(=O)c(-c2cccs2)nc2cnc(N3CCN(C)CC3)nc21`, the Potency was 15.8 µM (active).
Take `COc1ccc2[nH]cc(CCNc3ncnc4ccc(-c5ccccc5CN(C)C)cc34)c2c1`: the Potency was 31.6 µM (active).
In the case of `COc1ccccc1CNc1ccnc(-c2ccc(N(C)C)cc2)n1`, the Potency is 0.794 µM (active).
Turning to `CC1(C)O[C@@H]2C[C@H]3[C@H]4C[C@H](F)C5=CC(=O)C=C[C@@]5(C)[C@@H]4[C@H](O)C[C@]3(C)[C@]2(C(=O)CO)O1`, the “activity change, negative = inhibition” value is -10.9% [at 25.6 µM] (inactive).
Consider `CN(C)c1ccc(-c2cncnc2NCc2cccnc2)cc1`, for which the Potency was 1 µM (active).
For the compound `COc1cccc(-c2nc(NCCNC(C)=O)c3ccccc3n2)c1`, the Potency is 2.51 µM (active).
As to `CC(=O)N1CCC2(CCCN(c3ncccn3)C2)CC1`, the “activity change, negative = inhibition” value is -19.5% (inactive).
On to `c1ccc(CNc2ncnc3ccc(-c4ccc5c(c4)OCO5)cc23)cc1`, for which the Potency was 0.2 µM (active).
For `CN1CCN(c2ncc3nc(-c4ccc(Cl)cc4)c(=O)n(Cc4ccc(F)cc4)c3n2)CC1`, the Potency is 31.6 µM (active).
On to `COc1ccccc1CNc1cc(-c2ccccc2C)ncn1`, for which the Potency is 5.01 µM (active).
Turning to `COc1ccc(-c2nc3cnc(N4CCN(C)CC4)nc3n(CCC#N)c2=O)cc1`, the “activity change, negative = inhibition” value is -15.1% (inactive).
Take `CCN(CC)CCC[C@H](C)Nc1c2ccc(Cl)cc2nc2ccc(OC)cc12`: the Potency is 2 µM (active) and 1 µM (active).
In the case of `COc1ccc(-n2c(=O)c(-c3ccc(Cl)cc3)nc3cnc(N(C)C)nc32)cc1`, the Potency is 10 µM (active).
The same measure, in the same setting: with `Cn1c(=O)c(CCc2ccccc2)nc2cnc(Nc3ccccc3)nc21` the figure was 1.26 µM (active).
As for `Cc1cnc(CNc2cc(-c3ccccc3C)ncn2)cn1`, the Potency was 12.6 µM (active).
For the compound `COc1cccc(Cn2c(=O)cnc3cnc(OCc4ccccc4)nc32)c1`, the Potency was 12.6 µM (active).
In the case of `COC(=O)N1CCC2(CC1)CCN(C(c1ccccc1)c1ccccc1)CC2`, the “activity change, negative = inhibition” value was 1% (inactive).
